Among the data in PubChem BioAssay (Tox21) are Potency and max response values, retold here.

Assay [1] can be described thus: A CellTox Green Cytotoxicity Assay to monitor cytotoxicity in HEK293 cells - 40 hour (AID 1224871). Note: nearly all actives have a fitted effect of over 45% in size. Note: potency is the fitted concentration of half-maximal effect. Conditions: CellTox Green fluorescence; series mostly up to 76.8 µM. Summed up:
(§1)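 Tox21 screen in HEK293: membrane-impermeant cyanine dye fluoresces on binding dead-cell DNA; compound pinned 5 h post-seeding, plates held at 37 C, signal read repeatedly through 40 h.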

A short description of assay [2]: qHTS RealTime-Glo MT Cell Viability Assay in HEK293 cells - 16 hour (AID 1224872). Note: top concentration of the series differs between compounds; nearly all actives have a fitted effect of over 50% in size. Conditions: RealTime-Glo luminescence; series mostly up to 76.8 µM. Summed up:
(§2)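 Quantitative high-throughput screen of the Tox21 10K library in HEK293: cells and RealTime-Glo reagents plated together, compound added at 5 h, luminescence monitored through 40 h at 37 C.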

Assay [3] can be described thus: qHTS RealTime-Glo MT Cell Viability Assay in HepG2 cells - 8 hour (AID 1224873). Note: nearly all actives have a fitted effect of over 55% in size. Note: potency is the fitted concentration of half-maximal effect. Conditions: RealTime-Glo luminescence; series mostly up to 76.8 µM. Summed up:
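HepG2 cells (600/well) mixed with RealTime-Glo MT reagent, settled 5 h at 37 C/5% CO2 before compound addition. Nonlytic NanoLuc luminescence from viable-cell prosubstrate reduction read repeatedly during 40 h treatment at 37 C.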

A short description of assay [4]: A CellTox Green Cytotoxicity Assay to monitor cytotoxicity in HEK293 cells - 24 hour (AID 1224875). Note: nearly all actives have a fitted effect of over 45% in size. Note: potency is the fitted concentration of half-maximal effect. The note with it: CellTox Green fluorescence; series mostly up to 76.8 µM. A digest of the protocol:
as §1

Assay [5] can be described thus: A CellTox Green Cytotoxicity Assay to monitor cytotoxicity in HepG2 cells - 16 hour (AID 1224876). Note: nearly all actives have a fitted effect of over 45% in size. Note: potency is the fitted concentration of half-maximal effect. The note with it: CellTox Green fluorescence; series mostly up to 76.8 µM. Summed up:
(§3)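 Measurements at 0, 8, 16, 24, 32 and 40 h of treatment captured CellTox Green fluorescence in HepG2 cells that had been co-plated with reagent and preincubated 5 h at 37 C/5% CO2.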

Assay [6] in a line: qHTS RealTime-Glo MT Cell Viability Assay in HepG2 cells - 32 hour (AID 1224877). Note: nearly all actives have a fitted effect of over 55% in size. Note: potency is the fitted concentration of half-maximal effect. The note with it: RealTime-Glo luminescence; series mostly up to 76.8 µM. A digest of the protocol: (§4)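 Compound treatment began 5 h after plating HepG2 cells (600/well) with NanoLuc luciferase and prosubstrate. Plates stayed at 37 C for 40 h; luminescence was captured at six time points, 0 h through 40 h.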

The nature of assay [7]: A CellTox Green Cytotoxicity Assay to monitor cytotoxicity in HepG2 cells - 24 hour (AID 1224878). Note: nearly all actives have a fitted effect of over 45% in size. Note: potency is the fitted concentration of half-maximal effect. Conditions: CellTox Green fluorescence; series mostly up to 76.8 µM. A digest of the protocol:
as §3

The nature of assay [8]: A CellTox Green Cytotoxicity Assay to monitor cytotoxicity in HepG2 cells - 40 hour (AID 1224879). Note: nearly all actives have a fitted effect of over 40% in size. Note: potency is the fitted concentration of half-maximal effect. The note with it: CellTox Green fluorescence; series mostly up to 76.8 µM. A digest of the protocol:
as §3

Assay [9] in a line: qHTS RealTime-Glo MT Cell Viability Assay in HEK293 cells - 0 hour (AID 1224880). Note: nearly all actives have a fitted effect of over 45% in size. Note: potency is the fitted concentration of half-maximal effect. The note with it: RealTime-Glo luminescence; series mostly up to 76.8 µM. A digest of the protocol:
(§5)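 HEK293 + NanoLuc + prosubstrate, 600 cells/well; 5 h, 37 C/5% CO2; compound 23 nL in DMSO by pintool; 37 C; luminescence read at 0, 8, 16, 24, 32 and 40 h time points.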

The nature of assay [10]: A CellTox Green Cytotoxicity Assay to monitor cytotoxicity in HepG2 cells - 0 hour (AID 1224882). Note: nearly all actives have a fitted effect of over 35% in size. The note with it: CellTox Green fluorescence; series mostly up to 76.8 µM. A digest of the protocol:
as §3

The nature of assay [11]: A CellTox Green Cytotoxicity Assay to monitor cytotoxicity in HepG2 cells - 32 hour (AID 1224883). Note: nearly all actives have a fitted effect of over 50% in size. Note: potency is the fitted concentration of half-maximal effect. Conditions: CellTox Green fluorescence; series mostly up to 76.8 µM. Summed up:
as §3

A short description of assay [12]: A CellTox Green Cytotoxicity Assay to monitor cytotoxicity in HEK293 cells - 8 hour (AID 1224884). Note: nearly all actives have a fitted effect of over 35% in size. The note with it: CellTox Green fluorescence; series mostly up to 76.8 µM. Summed up: as §1
Assay [13] can be described thus: qHTS RealTime-Glo MT Cell Viability Assay in HepG2 cells - 16 hour (AID 1224885). Note: nearly all actives have a fitted effect of over 50% in size. Note: potency is the fitted concentration of half-maximal effect. Conditions: RealTime-Glo luminescence; series mostly up to 76.8 µM. A digest of the protocol: as §4
Assay [14] can be described thus: qHTS RealTime-Glo MT Cell Viability Assay in HEK293 cells - 24 hour (AID 1224886). Note: nearly all actives have a fitted effect of over 50% in size. Note: potency is the fitted concentration of half-maximal effect. The note with it: RealTime-Glo luminescence; series mostly up to 76.8 µM. A digest of the protocol: as §2
A short description of assay [15]: A CellTox Green Cytotoxicity Assay to monitor cytotoxicity in HEK293 cells - 16 hour (AID 1224888). Note: nearly all actives have a fitted effect of over 35% in size. Conditions: CellTox Green fluorescence; series mostly up to 76.8 µM. Summed up: as §1
Assay [16] is described as follows: A CellTox Green Cytotoxicity Assay to monitor cytotoxicity in HepG2 cells - 8 hour (AID 1224890). Note: nearly all actives have a fitted effect of over 45% in size. Note: potency is the fitted concentration of half-maximal effect. The note with it: CellTox Green fluorescence; series mostly up to 76.8 µM. A digest of the protocol: as §3
Assay [17] in a line: qHTS RealTime-Glo MT Cell Viability Assay in HEK293 cells - 40 hour (AID 1224874). Note: nearly all actives have a fitted effect of over 50% in size. Note: potency is the fitted concentration of half-maximal effect. Conditions: RealTime-Glo luminescence; max response: stronger effect = lower value. Summed up: as §5
Assay [18] in a line: A CellTox Green Cytotoxicity Assay to monitor cytotoxicity in HEK293 cells - 32 hour (AID 1224881). Note: nearly all actives have a fitted effect of over 40% in size. Note: potency is the fitted concentration of half-maximal effect. Conditions: CellTox Green fluorescence; series mostly up to 76.8 µM. A digest of the protocol:
as §1

Assay [19] can be described thus: qHTS RealTime-Glo MT Cell Viability Assay in HEK293 cells - 8 hour (AID 1224887). Note: nearly all actives have a fitted effect of over 50% in size. Note: potency is the fitted concentration of half-maximal effect. Conditions: RealTime-Glo luminescence; series mostly up to 76.8 µM. Summed up: as §5
Assay [20] is described as follows: qHTS RealTime-Glo MT Cell Viability Assay in HepG2 cells - 0 hour (AID 1224889). Note: nearly all actives have a fitted effect of over 50% in size. The note with it: RealTime-Glo luminescence; series mostly up to 76.8 µM. A digest of the protocol: as §4

SMILES strings stand for the structures. Several values for one entry are separate records, joined by “and”; a condition that tells them apart may be missing. Equal entries are not always repeated. Inconclusive results are not listed. More than one record can exist for a structure, and the calls need not agree. Activity calls are given as the source filed them. Calls come from the whole dose curve; as a rule, active = well fitted curve in the direction sought with a large enough effect in the repeat runs; inconclusive = weak or mixed curves; inactive = no such curve, though single readings can be large; an effect the other way counts as inactive or inconclusive.
% is set by controls: 0 for no effect and ±100 for the full control effect.

On to `COP(=S)(OC)Oc1cc(Cl)c(Br)cc1Cl`, for which the Potency result in assay [1], in [2], in [3], in assay [4], in [5] and in [6] was “inactive” throughout. The Potency entry in assay [7], in [8], in assay [9], in assay [10], in [11] and in [12] was “inactive” throughout. Further, the Potency result in [13], in assay [14], in assay [15] and in assay [16] was “inactive” throughout.
For `O=C1C=CC(=O)c2ccccc21`, the Potency is 3.89 µM (active) in assay [1]; 17.4 µM (active) in assay [3]; 4.9 µM (active) in [17]; 6.92 µM (active) in assay [4]; 13.8 µM (active) in assay [5]; 24.5 µM (active) in [6]. Also, the Potency was 12.3 µM (active) in [7]; 12.3 µM (active) in [8]; 12.3 µM (active) in assay [9]; 6.16 µM (active) in [18]; 12.3 µM (active) in assay [11]; 19.5 µM (active) in assay [13]. In addition, the Potency was 5.49 µM (active) in [14], 6.16 µM (active) in assay [19] and 15.5 µM (active) in assay [16]. Besides, the Potency result in assay [10], in assay [12] and in assay [15] was “inactive” throughout.
`CC(C)[C@H](C(=O)OC(C#N)c1cccc(Oc2ccccc2)c1)c1ccc(OC(F)F)cc1` (some centres not stated): the Potency result in [1], in assay [2], in assay [4], in assay [6], in assay [7] and in [8] was “inactive” throughout. Further, the Potency entry in assay [9], in [18], in [10], in assay [11], in assay [12] and in assay [13] was “inactive” each time. The Potency entry in assay [14], in assay [19], in [15], in [20] and in assay [16] was “inactive” in each case. In addition, the max response in assay [17] was -16.8% (inactive).
Take `N#CCc1ccc(Cl)cc1`: the Potency result in assay [1], in assay [3], in assay [4], in assay [5], in [6] and in assay [7] was “inactive” each time. The Potency entry in assay [8], in [9], in assay [18], in [10], in [11] and in assay [12] was “inactive” each time. The Potency entry in assay [13], in assay [14], in assay [15], in assay [20] and in assay [16] was “inactive” in each case. Also, the max response in [17] was 1.31% (inactive).
On to `CC(c1ccc(O)cc1)c1ccc(O)cc1`, for which the Potency result in [1], in [3], in [4], in [5], in assay [6] and in assay [7] was “inactive” throughout. In addition, the Potency result in [8], in assay [9], in assay [18], in assay [10], in assay [11] and in [12] was “inactive” in each case. Also, the Potency entry in assay [13], in assay [19], in assay [15], in [20] and in assay [16] was “inactive” each time. The Potency in [14] was 45.9 µM (active) and inactive.
Regarding `COc1cc(C=O)cc2c1[C@H](COC(N)=O)[C@]1(OC(C)=O)ON2C[C@H]2[C@@H]1N2C(C)=O`, the Potency entry in assay [1], in assay [3], in [4], in assay [5], in [18] and in assay [10] was “inactive” throughout. Also, the Potency result in [12], in [19], in assay [15], in [20] and in [16] was “inactive” throughout. Moreover, the Potency in assay [17] is 0.0309 µM (active); in [7] it was 0.11 µM (active); in [8], 0.0776 µM (active); in assay [11] it was 0.0977 µM (active); in assay [14] it was 0.245 µM (active).
For `Oc1ccc(C(c2ccc(O)cc2)(C(F)(F)F)C(F)(F)F)cc1`, the Potency is 43.4 µM (active) and inactive in [1]; 38.7 µM (active) in [17]; 54.9 µM (active) in assay [5]; 54.7 µM (active) and 24.5 µM (active) in assay [7]; 54.7 µM (active) and 54.9 µM (active) in assay [8]; 43.4 µM (active) and inactive in [18]. Further, in assay [14], the Potency is 43.4 µM (active). Moreover, the Potency entry in [3], in [6], in assay [9], in assay [10], in assay [13] and in [15] was “inactive” throughout. The Potency entry in assay [20] and in assay [16] was “inactive” in each case.
Consider `CC1(C)[C@H](C(=O)O[C@H](C#N)c2cccc(Oc3ccccc3)c2)[C@@H]1/C=C(\Cl)C(F)(F)F`, for which the Potency result in assay [1], in assay [3], in assay [4], in assay [5], in [6] and in assay [7] was “inactive” each time. Also, the Potency result in assay [8], in [9], in [18], in assay [11], in [12] and in assay [13] was “inactive” in each case. Further, the Potency entry in [15], in assay [20] and in assay [16] was “inactive” each time. Moreover, in [17], the max response was -24.1% (inactive).
As for `O=C(CBr)c1ccc(O)cc1`, the Potency entry in [1], in assay [3], in [4], in assay [5], in assay [6] and in [7] was “inactive” in each case. Further, the Potency result in assay [9], in [18], in assay [12], in [13], in assay [15] and in assay [20] was “inactive” in each case. Also, in assay [16], the Potency entry is “inactive”. Also, in [17], the max response was 22.3% (inactive).
As for `CN(C)C1CSSSC1`, the Potency result in assay [1], in [3], in assay [4], in [5], in assay [6] and in [7] was “inactive” in each case. The Potency entry in assay [8], in [9], in assay [18], in [10], in assay [11] and in assay [13] was “inactive” throughout. In addition, the Potency entry in [14], in [15], in assay [20] and in [16] was “inactive” in each case. Besides, the max response in [17] was 3.22% (inactive).
As to `NC(=O)c1ccc(N)nc1`, the Potency entry in assay [1], in assay [3], in assay [4], in assay [5], in assay [6] and in [7] was “inactive” in each case. Further, the Potency result in assay [8], in assay [9], in [18], in assay [11], in assay [12] and in assay [13] was “inactive” each time. Also, the Potency entry in assay [19], in assay [15], in assay [20] and in assay [16] was “inactive” throughout.
Regarding `CC(C)OC(=S)S`, the Potency result in [1], in assay [3], in assay [4], in [5], in [6] and in assay [7] was “inactive” each time. Besides, the Potency result in assay [9], in assay [18], in assay [10], in [12], in assay [13] and in [15] was “inactive” in each case. The Potency result in assay [20] and in [16] was “inactive” throughout. Further, the max response in [17] was 12.1% (inactive).
